Over roughly 25,000 sequences, “ln(normalized median fluorescence intensity)” has its median near 9.7; the highest 2% begin near 11. For the sample, the highest values were picked, then their nearest neighbours and some sequences at random.
These sequences were tested on PfAP2-HC AP2 domain (GST-tagged) (assay: gcPBM binding intensity (ln(normalized median fluorescence intensity)); higher = stronger DNA binding).
How it was run: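 DNA-binding domains from P. falciparum, fused to GST and produced in E. coli, were put on an Agilent 4 × 180k double-stranded probe array for 1 h in 1× PBS holding 1% milk, 0.2 mg/ml BSA, 0.5% salmon testes DNA and 0.03% Triton X-100. Probes were primer-extended, 36 bp long and drawn from intergenic genomic regions, with negative controls included. After Alexa488 anti-GST antibody detection and a 488 nm scan, binding intensity was set as the highest Masliner-normalised natural-log median intensity across replicate spots of either probe orientation.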

Row | Sequence | gcPBM binding intensity (ln)
1 | GGACAACAAACAAACACACACAAAAAAAAAATAAAA [CACACA_site3791] | 11
2 | ATTTTTTTTATTTTTTCAATATATATATATATATAT [CACACA_negctrl_site1444] | 9.74
3 | AAACCGTGGGAGCACACACACACACGCGCACATATA [CACACA_site6288] | 10.5
4 | AGAGCATAATAAAACACACACATACATACATATATA [CACACA_site935] | 10.3
5 | ATTTTTATTAGTTATTGTACTTATTATTTATTAATT [XGTACX_site2568] | 9.78
6 | AATGTACCCACACCCACACACAAACAAATATATATA [CACACA_site2751] | 10.2
7 | GCCGCACCCAGATACGCACACAAGAAAAAAATATTC [CACACA_site3456] | 9.8
8 | AAAGCACCCAGGCACACACACAAAGGAAAAGAAAAA [CACACA_site232] | 11
9 | TAAACATACAGATACACACACACACCCACAGAGACA [CACACA_site4429] | 10.6
10 | CAATATAAAAAACACACACACAAACATATATTTATA [CACACA_site3703] | 10.5
11 | AGCACCCACCAACACACACACACACCCACCCACCCA [CACACA_site8011] | 11.2
12 | CATTATAAGAGACACACACACATATATAAATATGTA [CACACA_site6621] | 10.9
13 | AATACAGACAGACACACACACAAAATAAAATACAAA [CACACA_site245] | 10.5
14 | CCCCCCCACGAACACACACACATACATACCACATAT [CACACA_site7149] | 11
15 | TTTTCTTTTTTGAACTGTACGCGTAAATTTAAAAAG [XGTACX_site882] | 9.36
16 | AACACGCGCAGACACACACACACACCCACATATATA [CACACA_site2205] | 10.6
17 | CATTATTTATTTTAATGTACTTATTTTTAAATTGGT [XGTACX_site8038] | 9.54
18 | AACATTATAAGACACACACACACATATATATATATA [CACACA_site8259] | 10.8
19 | CACACCCACCAACACACACACAAAAAAAAAAAGAAA [CACACA_site500] | 10.4
20 | ATAAATATATTTCACGCACACACACCCCAAATAAAT [CACACA_site9272] | 10.4
21 | AAGTTAGTATTCTGCTGTACTTCTATATATAAGTGT [XGTACX_site7678] | 9.61
22 | TATAGAAGCATTCACACACACACATACATACACATA [CACACA_site1466] | 10.6
23 | TATTAATACGGACACACACACACACTAGATAAAATA [CACACA_site4295] | 10.8

Row | Sequence | gcPBM binding intensity (ln)
24 | TTTATTAATAGACACACACACACACGCAAAATAAAA [CACACA_site6255] | 11.2
25 | ACAAATAAATATTCGCGTACTTATATAATATTACGA [XGTACX_site6428] | 9.66
26 | CAATCATGGTTTTACACACACATGCATGTGAAAATT [CACACA_site4870] | 9.8
27 | TATATAACTAAAATAACACACATATATAAAAATATA [CACACA_site7416] | 9.88
28 | TAACCTAAAATAACTACACACACATAAAAAAAAAAA [CACACA_site8807] | 11.2
29 | ATAATATGAAAACACACACACACACTAGAAAAAAAA [CACACA_site5153] | 10.9
30 | CACAGATAAATTAACACACACACACCGATATATATA [CACACA_site6049] | 10.5
31 | GTAAAAAAAGAGCACACACACAAAAACACCCACAAA [CACACA_site1292] | 10.9
32 | AAAAAAAAAAGACACACACACATATAAATATAAATA [CACACA_site6899] | 11.5
33 | TAATAAAATAATATCACACATATTTATATATATTAT [CACACA_site5814] | 9.61
34 | ATAGTATACAGACACACACACACACGGATATAAATA [CACACA_site6914] | 10.6
35 | TTTGGTTATATTTAAAAAAGACTAATGAAAATTAAA [XGTACX_negctrl_site526] | 9.35
36 | TTTTTTTAAAGAATTATCATAAAATGATTGCATCAT [XGTACX_negctrl_site141] | 9.34
37 | TGTACAAATATGTACACACACACATATATATATATA [CACACA_site584] | 10.3
38 | TTATGATGGTCTTTATAAGGGCACATTAAATTCGGC [TGCATGCA_negctrl_site166] | 9.35
39 | ATGTAACACATATTTGGTACAGATAGATAAAAGTAT [XGTACX_site8291] | 9.87
40 | CACAAGAAAGTTCACACACACACATATATATATATA [CACACA_site6009] | 10.1
41 | AAAATAATGTATATAGTGCAAATGAAAACGAAAAAA [GTGCAC_site9455] | 10.1
42 | TAAACACCCATACATACACACATACATACACCCATA [CACACA_site5125] | 10
43 | TTATCACATTATTGCACACACATAAAGAAAAAAATA [CACACA_site2841] | 9.94
44 | TAAATACAGACATACACACATACACCCACATATATA [CACACA_site547] | 10.3
45 | ATACAACAAAAATAAGCACACACAAATATACATACA [CACACA_site9201] | 10.8
46 | ATACATCAAGGACACACACACACACGCACACGCACA [CACACA_site6310] | 10.7

Row | Sequence | gcPBM binding intensity (ln)
47 | GTATTCAAAAGTGAAACATGCAATAATATATATATA [TGCATGCA_site617] | 9.63
48 | TTTTAATTAAAACACACACACACATATATATATATA [CACACA_site2291] | 10.6
49 | AATATTTTTTTATAAACACACATATATATAAATATA [CACACA_site3524] | 9.53
50 | CACATACACATACACATACACACGCATAGAAACATA [CACACA_site2136] | 10.5
51 | TATAGATGTATGTACATACACACATATATAAATAAA [CACACA_site1789] | 10
52 | CATACATACAGACACACACACATATTTATATTTATA [CACACA_site6172] | 11.3
53 | TCATAGTATGGACACACACACACACCCATATATATA [CACACA_site5033] | 11.2
54 | AAAAAGGATAAACACACACACACACCGATATATATA [CACACA_site8206] | 11
55 | TGAATATTTACTTTAGCACACAATTTGTATTTGATT [CACACA_site960] | 9.86
56 | CACAAAGACACAAACACACACACACCCACATACATA [CACACA_site452] | 10.5
57 | AAAAAAAAGAAAAACACACACATATATATATAGAAT [CACACA_site1006] | 11.3
58 | ATTGCATTTGTAGATAATACAATATGGATTGTTATA [CACACA_negctrl_site1749] | 9.44
59 | TATACTCAGAAACACACACACACACCCAAAAAAAAA [CACACA_site4434] | 11.1
60 | AACATACAGAAACACACACACACACCCACACCCACA [CACACA_site493] | 11.5
61 | TATATATATATATATATATATATTAATATATATTAC [XGTACX_negctrl_site103] | 9.62
62 | CAAAAAAACAAACACACACACACACCGATATATATA [CACACA_site9218] | 10.5
63 | AAAAAATTATATAAATGTACATTTTGGCTAGACATG [XGTACX_site5977] | 9.71
64 | GTTACACCAACAAACACACACACACCGACACCCAAA [CACACA_site5361] | 10.6
65 | CATACATACGGACACACACACATATATATATATATA [CACACA_site5598] | 10.4
66 | CATAAAATATAAAACACACACACATATATTTATATA [CACACA_site6247] | 10.5
67 | AAAAAAAAAAAAAAAACACACATATATCTATAATAT [CACACA_site6665] | 9.84
68 | TATATAAAGAAACACACACACACCTTATAATTATTA [CACACA_site4062] | 11.2
69 | AATAAAAAAAAATGCACACATATATATATATATATA [CACACA_site2421] | 9.71

Row | Sequence | gcPBM binding intensity (ln)
70 | TATACCTATAGACACACACACATAAATAGATATATA [CACACA_site6748] | 11.1
71 | AAAAATGAATTATTTTGTACATATATATATATATAT [XGTACX_site3410] | 9.74
72 | GGCATACACGGACACACACACACACCGACATATATA [CACACA_site4493] | 11.5
73 | TAATAATCCACAAGCACACACACACCCATATATATA [CACACA_site1267] | 10.8
74 | TTACGAATAAAACAGTGTACATTGAATTTCTATGAG [XGTACX_site4771] | 9.51
75 | AAATAACACATATATACACACATATAAATATAATAT [CACACA_site2692] | 10.3
76 | AGGATATGCGGACACACACACATATATATATATATA [CACACA_site5247] | 11
77 | TATATATATATATATACACACACACCCACCAAAGCG [CACACA_site7904] | 10.1
78 | TATTAAACGAAACACACACACACACCCATATATAAA [CACACA_site759] | 11.5
79 | TATGTGAATATAATCACACACAATACGGAAACCCAC [CACACA_site2725] | 9.99
80 | TTATTTTACTTTTATGCAACTAAAAATATTGCTATA [XGTACX_negctrl_site277] | 9.6
81 | TGAACACCCACAAATACACACAAAAAAAATAAATAA [CACACA_site248] | 10.6
82 | AAATATAAACGGCACACACACAAAAAAAGAAAAAAA [CACACA_site649] | 11
83 | TAATAAACTTAAAAATGTACATATATTTATTATTAC [XGTACX_site4321] | 9.61
84 | CATCATATAAATTCAAGTACAAGAAAAAGTAATATA [XGTACX_site2383] | 9.64
85 | GAGTTTTAATGTAATAGTACTTTAATTATTATATAT [XGTACX_site4527] | 9.7
86 | CAATGTTGTACATACACACACACAAAAAAAAAATAA [CACACA_site2407] | 11.4
87 | TTATTTTTTAGTAGTACACACTTTTTGTACCTTTTA [CACACA_site4503] | 9.87
88 | AATAAATATAAAAATGCACACACACTAATAAAAAAA [CACACA_site8201] | 11.4
89 | AAAAAACAAAAAAAAAAAAAAATAATACAATATAAT [CACACA_negctrl_site1630] | 9.56
90 | AAACGTACATAATACACACACATGTATACATATAAA [CACACA_site2048] | 10.2

— the supplement of paper PMC11417369
